The text below walks through data of PubChem BioAssay (NCI).

This is part of a sample that, as a whole, favours compounds with a hit. Of some 79,000 tested, about 15% had one in any assay. Values without a mark were called inactive. Rule as the data show it: active = growth inhibition above about 70%; inactive = the rest.

One assay is described as follows: NCI Yeast Anticancer Drug Screen. Data for the bub3 strain (AID 167). The note with it: S. cerevisiae bub3 mutant strain, at 50.0 µM, active compounds read high. An outline of the steps:
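Whole-cell yeast assay. The mutant strain was incubated with compounds, and growth inhibition was determined by comparison with vehicle-treated cells.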
Consider `CCOc1ccc(NC(=O)C(=O)CC(=O)C2=C(C)Nc3ccccc3S2)cc1`, for which the growth inhibition was -1%.

Regarding `CC(C)[C@@H](C)[C@@]1(C)C[C@@H]1[C@@H](C)[C@H]1CC[C@@H]([C@@H]2CC=C3C[C@@H](O)CC[C@]3(C)C2=O)[C@]1(C)CCO`, the growth inhibition was -7.35%.

On to `COc1cc(C(=O)CCCC(=O)O)cc(OC)c1OC`, for which the growth inhibition is 16.3%.

As for `CCC(C)(O)CCc1ccccc1` (stereo not given), the growth inhibition is -36.3%.

Consider `Cc1cc(Cl)c(Cl)cc1NC(=O)c1c(Br)c(Br)c(Br)c(Br)c1C(=O)O`, for which the growth inhibition is -3.2%.

With `CC1CC=CCC1COB(OCC1CC=CCC1C)OCC1CC=CCC1C` (stereo not given), the growth inhibition was 24.3%.

On to `COc1cc(C=O)c(-c2c(C=O)ccc3c2OCO3)c(OC)c1OC`, for which the growth inhibition is 26%.

Consider `CC(C)C1C(=O)CCCC1=O`, for which the growth inhibition is -17.5%.

As for `O=C(O)C[C@H]1CCCCC12CCOC2=O` (stereo not given in full), the growth inhibition is 22%.

Regarding `O=C1NC(C(=O)O)CC1O` (stereo not given), the growth inhibition is 17.9%.

Turning to `O=C1NCC2Cc3ccccc3C(c3ccccc3)=C12` (stereo not given), the growth inhibition is -3.9%.

Take `CCCCNc1cccc2ccccc12`: the growth inhibition is 2.55%.

Turning to `O=C1NC(N2CCCC(CO)C2)=N/C1=C\c1cccs1` (stereo not given), the growth inhibition was -14.4%.

`COc1ccc2c(c1)[n+]([O-])c(/C(C)=N/NC(N)=S)c(C)[n+]2[O-]`: the growth inhibition was 61%.

In the case of `C[C@@H](O)c1nc(C(N)=O)cs1`, the growth inhibition is 1.35%.

As to `CCOC(=O)C1SCCC1(C)O` (stereo not given), the growth inhibition was 3.55%.

As for `COc1ccc(C)cc1NS(=O)(=O)c1ccccc1`, the growth inhibition is -9.65%.

`O=C1CC[C@@H](C(=O)Nc2cccc3ccccc23)N1`: the growth inhibition was 10.6%.

`O=C1C(c2ccccc2)=C(c2ccccc2)C(c2ccc(Cc3ccc(C4=C(c5ccccc5)C(=O)C(c5ccccc5)=C4c4ccccc4)cc3)cc2)=C1c1ccccc1`: the growth inhibition was 15.1%.

Take `O=C(Nc1ccccc1)NC1CCCC1`: the growth inhibition is -12.2%.

Take `CCSC(SCC)C(SCC)C(OC(=O)c1ccccc1)C(OC(=O)c1ccccc1)C(COC(=O)c1ccccc1)OC(=O)c1ccccc1` (stereo not given): the growth inhibition is 4.25%.

`CCCCC1(C(=O)NC(=Nc2ccccc2)Nc2ccccc2)CCOC1=O` (stereo not given): the growth inhibition is -2.95%.

In the case of `N#CCC(=O)N/N=C1\C(=O)N(c2ccc(Cl)cc2)C(=O)C(=O)C1c1nc2ccccc2o1` (stereo not given), the growth inhibition was 1.35%.

Consider `c1ccc(CCN2CCN=C2Cc2ccccc2)cc1`, for which the growth inhibition was -27.1%.

Turning to `CN(Cc1ccccc1)C(=O)/C=C/c1ccccc1`, the growth inhibition was 27.2%.

With `CCOC(=O)C1=C(c2ccccc2)OC(N)=C(C#N)C1c1ccccc1` (stereo not given), the growth inhibition is 25.3%.

Take `[N-]=[N+]=CC(=O)c1cc(-c2ccccc2)nc2c(-c3ccccc3)cccc12`: the growth inhibition is 62.8%.

For the molecule `NC(=O)N=P(c1ccccc1)(c1ccccc1)c1ccccc1`, the growth inhibition is 3%.

In the case of `CCCc1ccccc1[N+](=O)[O-]`, the growth inhibition was 8.7%.

On to `O=[N+]([O-])c1ccc(N=Cc2ccccc2)cc1`, for which the growth inhibition was 16.5%.

For `COC(=O)C1=C(C(=O)OC)C2CCCOC2=C(C)C1` (stereo not given), the growth inhibition is 14.3%.

As for `CC(c1ccccc1)c1ccc2ccccc2c1C(=O)O` (stereo not given), the growth inhibition is 29.6%.

For `Cc1nn(-c2nc(-c3ccccc3)cs2)c(C)c1C`, the growth inhibition is -0.5%.

Take `Cc1nnc(N/N=C/c2ccccc2)n1/N=C\c1ccccc1`: the growth inhibition is 4.85%.

For the molecule `CCCCCCCCCCCCCCCCCC(N)=O`, the growth inhibition was -2.5%.

Regarding `COc1ccc(C)cc1Sc1ccc(C)cc1[N+](=O)[O-]`, the growth inhibition is 10%.

Take `Oc1ccc(C=Nc2ccccc2)c(O)c1O`: the growth inhibition was -9.7%.

As for `COc1ccc(CC(O)CN2CCC(CCN)CC2)cc1` (stereo not given), the growth inhibition is 23.6%.

For the molecule `CC(=O)/C(=C/c1ccc(F)cc1)C(=O)CCN(C)C`, the growth inhibition is -11.5%.

Consider `CCOC(=O)CC(=O)c1cc(OC)c(OC)c(OC)c1`, for which the growth inhibition was 39.9%.

The nature of a further assay: NCI Yeast Anticancer Drug Screen. Data for the mlh1 rad18 strain (AID 175). The note with it: S. cerevisiae mlh1 rad18 strain growth inhibition; at 50.0 µM; active compounds read high. An outline of the steps: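 In this whole-cell yeast screen, a strain with altered DNA damage repair is challenged with compound, and its growth is measured against matched vehicle-treated controls.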
For `CCOc1ccc(NC(=O)C(=O)CC(=O)C2=C(C)Nc3ccccc3S2)cc1`, the growth inhibition is 28.5%.

As to `CC(C)[C@@H](C)[C@@]1(C)C[C@@H]1[C@@H](C)[C@H]1CC[C@@H]([C@@H]2CC=C3C[C@@H](O)CC[C@]3(C)C2=O)[C@]1(C)CCO`, the growth inhibition is -3.35%.

Take `COc1cc(C(=O)CCCC(=O)O)cc(OC)c1OC`: the growth inhibition was 5.3%.

Take `CCC(C)(O)CCc1ccccc1` (stereo not given): the growth inhibition is -5%.

`Cc1cc(Cl)c(Cl)cc1NC(=O)c1c(Br)c(Br)c(Br)c(Br)c1C(=O)O`: the growth inhibition is 28.4%.

Take `CC1CC=CCC1COB(OCC1CC=CCC1C)OCC1CC=CCC1C` (stereo not given): the growth inhibition is -0.25%.

Consider `COc1cc(C=O)c(-c2c(C=O)ccc3c2OCO3)c(OC)c1OC`, for which the growth inhibition was -1.5%.

For the molecule `CC(C)C1C(=O)CCCC1=O`, the growth inhibition was -3.35%.

Consider `O=C(O)C[C@H]1CCCCC12CCOC2=O` (stereo not given in full), for which the growth inhibition is 9.85%.

For `O=C1NC(C(=O)O)CC1O` (stereo not given), the growth inhibition was 17.6%.

Consider `O=C1NCC2Cc3ccccc3C(c3ccccc3)=C12` (stereo not given), for which the growth inhibition is -4.25%.

As to `CCCCNc1cccc2ccccc12`, the growth inhibition was 27.6%.

As for `O=C1NC(N2CCCC(CO)C2)=N/C1=C\c1cccs1` (stereo not given), the growth inhibition is -39.7%.

As for `COc1ccc2c(c1)[n+]([O-])c(/C(C)=N/NC(N)=S)c(C)[n+]2[O-]`, the growth inhibition is 47.1%.

In the case of `C[C@@H](O)c1nc(C(N)=O)cs1`, the growth inhibition is 10.1%.

On to `CCOC(=O)C1SCCC1(C)O` (stereo not given), for which the growth inhibition is 12.7%.

On to `COc1ccc(C)cc1NS(=O)(=O)c1ccccc1`, for which the growth inhibition was 10.4%.

Take `O=C1CC[C@@H](C(=O)Nc2cccc3ccccc23)N1`: the growth inhibition is 21.2%.

As for `O=C1C(c2ccccc2)=C(c2ccccc2)C(c2ccc(Cc3ccc(C4=C(c5ccccc5)C(=O)C(c5ccccc5)=C4c4ccccc4)cc3)cc2)=C1c1ccccc1`, the growth inhibition was 26.6%.

On to `O=C(Nc1ccccc1)NC1CCCC1`, for which the growth inhibition was -1.2%.

`CCSC(SCC)C(SCC)C(OC(=O)c1ccccc1)C(OC(=O)c1ccccc1)C(COC(=O)c1ccccc1)OC(=O)c1ccccc1` (stereo not given): the growth inhibition was 33.3%.

Consider `CCCCC1(C(=O)NC(=Nc2ccccc2)Nc2ccccc2)CCOC1=O` (stereo not given), for which the growth inhibition is 4.9%.

For `N#CCC(=O)N/N=C1\C(=O)N(c2ccc(Cl)cc2)C(=O)C(=O)C1c1nc2ccccc2o1` (stereo not given), the growth inhibition was 8.45%.

For `c1ccc(CCN2CCN=C2Cc2ccccc2)cc1`, the growth inhibition was 9.3%.

As for `CN(Cc1ccccc1)C(=O)/C=C/c1ccccc1`, the growth inhibition is 14.8%.

In the case of `CCOC(=O)C1=C(c2ccccc2)OC(N)=C(C#N)C1c1ccccc1` (stereo not given), the growth inhibition is -4.85%.

Turning to `[N-]=[N+]=CC(=O)c1cc(-c2ccccc2)nc2c(-c3ccccc3)cccc12`, the growth inhibition was 59.1%.

Turning to `NC(=O)N=P(c1ccccc1)(c1ccccc1)c1ccccc1`, the growth inhibition is -12.9%.

For the molecule `CCCc1ccccc1[N+](=O)[O-]`, the growth inhibition is -7.1%.

On to `O=[N+]([O-])c1ccc(N=Cc2ccccc2)cc1`, for which the growth inhibition is 5.8%.

As for `COC(=O)C1=C(C(=O)OC)C2CCCOC2=C(C)C1` (stereo not given), the growth inhibition is 7%.

Turning to `CC(c1ccccc1)c1ccc2ccccc2c1C(=O)O` (stereo not given), the growth inhibition is 64.8%.

Take `Cc1nn(-c2nc(-c3ccccc3)cs2)c(C)c1C`: the growth inhibition is -8.2%.

Regarding `Cc1nnc(N/N=C/c2ccccc2)n1/N=C\c1ccccc1`, the growth inhibition was -25.4%.

Regarding `CCCCCCCCCCCCCCCCCC(N)=O`, the growth inhibition was 25.4%.

In the case of `COc1ccc(C)cc1Sc1ccc(C)cc1[N+](=O)[O-]`, the growth inhibition was -22.9%.

On to `Oc1ccc(C=Nc2ccccc2)c(O)c1O`, for which the growth inhibition is 6.2%.

Consider `COc1ccc(CC(O)CN2CCC(CCN)CC2)cc1` (stereo not given), for which the growth inhibition was -5.65%.

Regarding `CC(=O)/C(=C/c1ccc(F)cc1)C(=O)CCN(C)C`, the growth inhibition was -22.2%.

As to `CCOC(=O)CC(=O)c1cc(OC)c(OC)c(OC)c1`, the growth inhibition was 20.4%.
